Experimental data taken from PubChem BioAssay AID1159580 (chemical genetic matrix, 2015).
“And” between values parts separate entries of the source, which are not always exact repeats. Equal values may be shown once. Out of some 5,500 compounds screened, about 2,000 (36%) were called active. Roughly 18% stayed inconclusive and do not appear here. Cut-off read from the data, not from the text of the source: active = normalized growth mostly below about 0.91 (no sharp cut-off); inconclusive = no clear call, values can overlap the other calls; inactive = mostly above about 0.92. This is one part of the list.

Assay: chemical genetic growth profiling, strain panel (AID 1159580);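 note: tested at 20 µM; growth read once vehicle control cultures reached saturation at 30 °C; 1 = growth at the plate median or of vehicle wells; lower values mean less growth of the strain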
Details: S. cerevisiae deletion strains, growth OD

Measured: normalized growth

CC(=O)OC1CCC23C(=O)OC45CCC(C6=CC(=O)OC6)C4(C)CCC2C5CCC3(O)C1 (centres undefined)
inactive: locus YAL021C, strain ccr4, hits give low values 1 | locus YAL026C, strain drs2, hits give low values 0.979 | locus YAL030W, strain snc1, hits give low values 0.996 | locus YBL061C, strain skt5, hits give low values 0.975 | locus YBR009C, strain hhf1, hits give low values 0.998 | locus YBR021W, strain FUR4, hits give low values 1 | locus YBR023C, strain chs3, hits give low values 0.991 | locus YBR171W, strain sec66, hits give low values 0.953 | locus YBR229C, strain ROT2, hits give low values 1.01 | locus YBR231C, strain swc5, hits give low values 0.987 | locus YBR279W, strain paf1, hits give low values 1.01 | locus YCL011C, strain gbp2, hits give low values 1 | locus YCL016C, strain dcc1, hits give low values 1.04 | locus YCL029C, strain bik1, hits give low values 1.02 | locus YCL061C, strain MRC1, hits give low values 0.997 | locus YCL069W, strain vba3, hits give low values 0.979 | locus YCR088W, strain abp1, hits give low values 0.986 | locus YDL005C, strain med2, hits give low values 0.98 | locus YDL035C, strain GPR1, hits give low values 1.05 | locus YDL040C, strain nat1, hits give low values 0.99 | locus YDL074C, strain BRE1, hits give low values 1.1 | locus YDL101C, strain DUN1, hits give low values 1.01 | locus YDL185W, strain tfp1, hits give low values 0.992 | locus YDL192W, strain arf1, hits give low values 1.03 | locus YDR001C, strain nth1, hits give low values 0.991 | locus YDR069C, strain doa4, hits give low values 0.963 | locus YDR101C, strain arx1, hits give low values 1 | locus YDR137W, strain rgp1, hits give low values 1.03 | locus YDR159W, strain sac3, hits give low values 0.961 | locus YDR162C, strain NBP2, hits give low values 1.03 | locus YDR195W, strain ref2 0.943 | locus YDR297W, strain sur2, hits give low values 0.987 | locus YDR318W, strain mcm21, hits give low values 1.02 | locus YDR334W, strain swr1, hits give low values 0.959 | locus YDR335W, strain msn5, hits give low values 0.992 | locus YDR388W, hits give low values 0.998 | locus YDR392W, strain spt3, hits give low values 0.962 | locus YDR502C, strain sam2, hits give low values 1.02 | locus YEL003W, strain gim4, hits give low values 0.988 | locus YEL037C, strain rad23, hits give low values 0.97 | locus YEL061C, strain CIN8 (second series), hits give low values 0.981 | locus YER015W, strain faa2, hits give low values 0.977 | locus YER016W, strain bim1, hits give low values 0.994 | locus YER110C, hits give low values 0.997 | locus YER111C, strain swi4, hits give low values 0.95 | locus YER155C, strain BEM2 (second series), hits give low values 0.968 | locus YER155C, strain BEM2, hits give low values 1 | locus YER167W, strain BCK2, hits give low values 1.01 | locus YFR010W, strain ubp6, hits give low values 0.959 | locus YGL078C, strain dbp3, hits give low values 1 | locus YGL086W, strain mad1, hits give low values 1 | locus YGL167C, strain pmr1, hits give low values 0.978 | locus YGL173C, strain kem1, hits give low values 0.972 | locus YGL227W, strain vid30, hits give low values 0.994 | locus YGL240W, strain doc1, hits give low values 0.973 | locus YGL248W, strain PDE1, hits give low values 1.06 | locus YGL253W, strain hxk2, hits give low values 0.98 | locus YGR135W, strain pre9, hits give low values 0.997 | locus YGR252W, strain gcn5, hits give low values 1 | locus YHR013C, strain ard1, hits give low values 0.994 | locus YHR027C, strain rpn1, hits give low values 0.971 | locus YHR030C, strain SLT2, hits give low values 1.02 and 0.956 | locus YHR079C, strain IRE1 (second series), hits give low values 0.994 | locus YHR079C, strain IRE1, hits give low values 0.984 | locus YHR094C, strain hxt1, hits give low values 1 | locus YHR129C, strain ARP1, hits give low values 1.02 | locus YHR142W, strain chs7, hits give low values 1.02 | locus YHR200W, strain rpn10, hits give low values 1.01 | locus YIL066C, strain RNR3, hits give low values 1.03 | locus YIL073C, strain SPO22, hits give low values 1.11 | locus YIL125W, strain kgd1, hits give low values 1.02 | locus YIR030C, strain dcg1, hits give low values 1 | locus YJL092W, strain hpr5, hits give low values 0.971 | locus YJL095W, strain BCK1 (second series), hits give low values 0.96 | locus YJL095W, strain BCK1, hits give low values 1.08 and 0.965 | locus YJL115W, strain asf1, hits give low values 0.979 | locus YJL129C, strain trk1, hits give low values 0.973 | locus YJL134W, strain LCB3, hits give low values 1.01 | locus YJL154C, strain vps35, hits give low values 0.988 | locus YJL164C, strain tpk1, hits give low values 1.04 | locus YJL166W, strain qcr8, hits give low values 0.977 | locus YJL168C, strain set2, hits give low values 1.01 | locus YJL187C, strain SWE1 (second series), hits give low values 1.02 | locus YJR043C, strain POL32, hits give low values 1.05 | locus YJR066W, strain TOR1, hits give low values 0.883 | locus YKL009W, strain mrt4, hits give low values 1.02 | locus YKL068W, hits give low values 1.01 | locus YKL085W, strain MDH1 (second series), hits give low values 1 | locus YKL085W, strain MDH1, hits give low values 1 | locus YKL160W, strain elf1, hits give low values 1.06 | locus YKR001C, strain vps1, hits give low values 1.02 | locus YKR026C, strain gcn3, hits give low values 0.976 | locus YKR091W, strain srl3, hits give low values 0.994 | locus YLL001W, strain dnm1, hits give low values 1.01 | locus YLL026W, hits give low values 0.996 | locus YLL041C, strain sdh2, hits give low values 0.966 | locus YLR027C, strain aat2, hits give low values 0.988 | locus YLR039C, strain RIC1, hits give low values 1.23 | locus YLR058C, strain SHM2, hits give low values 1.02 | locus YLR102C, strain apc9, hits give low values 0.994 | locus YLR113W, strain HOG1, hits give low values 1.01 | locus YLR221C, strain rsa3, hits give low values 0.981 | locus YLR258W, strain gsy2, hits give low values 1 | locus YLR262C, strain YPT6 (second series), hits give low values 1.01 | locus YLR268W, strain sec22, hits give low values 1.02 | locus YLR320W, strain mms22, hits give low values 0.988 | locus YLR342W, strain FKS1 (second series), hits give low values 1.06 | locus YLR342W, strain FKS1, hits give low values 0.995 | locus YLR357W, strain rsc2, hits give low values 0.973 | locus YLR370C, strain arc18, hits give low values 0.986 | locus YLR371W, strain rom2, hits give low values 1.02 | locus YLR384C, strain iki3, hits give low values 0.997 | locus YLR418C, strain cdc73, hits give low values 1.06 | locus YML016C, strain PPZ1, hits give low values 1.01 | locus YML032C, strain rad52, hits give low values 1.01 | locus YML120C, strain ndi1, hits give low values 1.01 | locus YML124C, strain tub3, hits give low values 1.01 | locus YMR058W, strain fet3, hits give low values 0.988 | locus YMR078C, strain ctf18, hits give low values 1.01 | locus YMR125W, strain sto1, hits give low values 0.992 | locus YMR129W, hits give low values 0.986 | locus YMR205C, strain PFK2, hits give low values 1.01 | locus YMR223W, strain ubp8, hits give low values 1 | locus YMR231W, strain pep5, hits give low values 0.97 | locus YMR263W, strain SAP30, hits give low values 1.01 | locus YMR307W, strain GAS1, hits give low values 1.16 | locus YNL067W, strain RPL9B, hits give low values 0.999 | locus YNL071W, strain lat1, hits give low values 0.994 | locus YNL183C, strain NPR1, hits give low values 0.922 | locus YNL209W, strain ssb2, hits give low values 0.996 | locus YNL233W, strain BNI4, hits give low values 1.05 | locus YNL248C, strain rpa49, hits give low values 0.989 | locus YNL250W, strain rad50, hits give low values 1.03 | locus YNL271C, strain bni1, hits give low values 1.02 | locus YNL298W, strain CLA4, hits give low values 1.01 | locus YNL307C, strain MCK1, hits give low values 1.02 | locus YNL322C, strain KRE1 (second series), hits give low values 0.987 | locus YNR049C, strain mso1, hits give low values 0.967 | locus YNR052C, strain pop2, hits give low values 0.996 | locus YOL006C, strain TOP1, hits give low values 1.28 | locus YOL012C, strain htz1 0.952 | locus YOL147C, strain pex11, hits give low values 1.02 | locus YOR001W, strain rrp6, hits give low values 0.929 | locus YOR061W, strain CKA2, hits give low values 1.02 | locus YOR069W, strain VPS5, hits give low values 1 | locus YOR070C, strain gyp1, hits give low values 0.982 | locus YOR080W, strain dia2, hits give low values 0.98 | locus YOR083W, strain WHI5, hits give low values 1.06 | locus YOR106W, strain vam3, hits give low values 1.05 | locus YOR136W, strain idh2, hits give low values 0.997 | locus YOR144C, strain elg1, hits give low values 1 | locus YOR184W, strain ser1, hits give low values 1.02 | locus YOR231W, strain MKK1, hits give low values 0.976 | locus YOR265W, strain rbl2, hits give low values 0.996 | locus YOR270C, strain vph1, hits give low values 1 | locus YOR290C, strain snf2, hits give low values 1.02 | locus YOR316C, strain cot1, hits give low values 1.02 | locus YPL051W, strain arl3, hits give low values 0.967 | locus YPL055C, strain LGE1, hits give low values 1.09 | locus YPL078C, strain atp4, hits give low values 1.06 | locus YPL106C, strain sse1, hits give low values 1 | locus YPL240C, strain hsp82, hits give low values 0.979 | locus YPL241C, strain CIN2, hits give low values 1.02 | locus YPL256C, strain CLN2, hits give low values 0.975 | locus YPR119W, strain clb2, hits give low values 0.999 | locus YPR141C, strain kar3, hits give low values 0.997 | locus YPR163C, strain tif3, hits give low values 1.01 | locus YPR167C, strain met16, hits give low values 1.02 | strain wtn01, hits give low values 1
